Hits are enriched below; roughly 2.8% of the tested compounds scored in any of these assays.
Shn3 3UTR inh = Schnurri-3 reporter inhibition in Clone20 osteoblasts; inhibition, % at 12.5 µM; actives 0.52% (n = 360,000); Clone20 osteoblast Shn3 3'UTR firefly luciferase, 24 h;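 active means mean inhibition of at least 75% with every replicate also reaching 75%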;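 further: 0% = median of neutral control wells and 100% = pilot-screen positive control compound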
TRPM1 prom inh = inhibitors of MITF-driven TRPM1 promoter in melanoma cells; SK-MEL-5 TRPM1 promoter luciferase, 24 h; inhibition, % at 12.5 µM; actives 0.83% (n = 330,000);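 active means mean inhibition across replicates of 60% or more, whatever share of single replicates reaches that level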
CF NFkB block = blocks PAF-induced NF-kB reporter in cystic fibrosis cells; KKLEB NF-kB-GFP reporter, GFP fluorescence overnight; inhibition, % at 5 µM; actives 0.86% (n = 360,000);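 active means at least 50% inhibition at 5 µM, scaled per plate between neutral and stimulator controls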;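 further: PAF is a Pseudomonas aeruginosa culture filtrate used as stimulus; plate controls were PAF-stimulated DMSO wells for no effect and unstimulated DMSO wells for full effect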
HIF-2a inh = inhibitors of HIF-2a. 786-0 RCC cells HIF-2a reporter, luciferase luminescence, overnight. inhibition, % at 18.8 µM. actives 0.72% (n = 360,000). AID 624352;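 active means inhibition of the luminescence signal of 40% or more relative to plate controls, in a single-dose primary screen at 18.75 µM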
Peg3 promoter = Peg3 promoter activity inhibition | HeLa PEG-Prom luciferase reporter, luminescence, overnight | inhibition, % at 20 µM | actives 1.7% (n = 360,000) | AID 588405;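 active means inhibition of at least 50% at 20 µM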
KKLEB tox = counter-screen for CF NF-kB inhibitors: cytotoxicity; KKLEB CF airway cells viability, ATPlite luminescence, overnight; stronger effect = lower value; cells stimulated with P. aeruginosa culture filtrate; activity change (cytotoxicity), % at 5 µM; actives 0.36% (n = 360,000);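 active means corrected activity change at or below -50% at 5 µM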
* = called active by the depositor; / = no result given; ! = a repeat was not active.

SMILES	Shn3 3UTR inh	TRPM1 prom inh	CF NFkB block	HIF-2a inh	Peg3 promoter	KKLEB tox
CCC(=O)Nc1ccc(NC(=O)c2oc3ccccc3c2C)cc1	-19	-13	-5	62*	-75	-1
CCOc1ccc(C(=O)Nc2cc(C)ccn2)cc1	11	33	8	6	38	-57*
O=C(Nc1ccc(NC(=O)c2cccs2)cc1)c1ccc2c(c1)OCO2	2	13	14	-3	-2	-5
CC(OC(=O)Cn1cnc2c1c(=O)n(C)c(=O)n2C)C(=O)Nc1ccc(Cl)cc1 (configuration not stated)	-4	4	-3	-1	12	-5
CCOC(=O)C(C(=O)OCC)c1cc(Br)c2noc3c2c1C(=O)c1ccccc1-3	99*	95*	75*	35	113*	-38
COc1ccccc1C(=O)NC(CCSC)C(=O)Nc1ccc(C)c(S(=O)(=O)N2CCOCC2)c1 (configuration not stated)	14	1	11	17	15	-6
CNC(=O)C[C@H]1C(=O)N(CCc2ccccc2)C[C@@H]1C	-17	/	-2	-8	-12	5
CC1(C(=O)Nc2cnc3ccccc3c2)CCN1CCc1ccccc1 (configuration not stated)	16	/	17	0	51*	0
Cn1c(=O)[nH]c(=O)c2[nH]c(CN3CCN(Cc4ccccc4)CC3)nc21	17	-18	5	12	10	8
CCOCCCNC(=O)C1CCN(S(=O)(=O)c2ccc3nc4c(c(C(=O)O)c3c2)CCCCC4)CC1	-11	-3	-3	3	4	1
Cc1ccc(-c2noc(CCC(=O)NCC3CCCO3)n2)cc1 (configuration not stated)	-16	8	8	-9	0	-13
Cc1cc(C)cc(N=Cc2ccc([N+](=O)[O-])s2)c1	10	28	-1	9	51*	2
COc1ccc(C(C(=O)NC(C)(C)C)N(C(=O)CCC(=O)Nc2ccccn2)C2CCCCC2)cc1 (configuration not stated)	-6	-8	4	-2	8	-6
CC[C@]12c3[nH]c4ccc(Cl)cc4c3CCN1C(=O)[C@@H](CC(=O)NCC13CC4CC(CC(C4)C1)C3)C[C@@H]2C(=O)N1CCN(C(=O)c2ccco2)CC1	80	43	16	-24	67*	-7
Cc1c(NC(=O)c2cccc(NC(=O)COc3ccccc3C#N)c2)c(=O)n(-c2ccccc2)n1C	10	51	-23	45*	0	-5
Oc1ccc2ccccc2c1N=Nc1ccccn1	95*	60	-15	-70	9	3
CC1=NNC(=O)/C1=C\c1cn(-c2ccccc2)nc1-c1ccc(F)cc1	85	92*	91*	94*	112*	-83*
COc1ccc(/C=[N+](\[O-])C2N(c3ccccc3)C(=S)SC2(C)C)cc1OC (configuration not stated)	13	8	8	11	-3	-12
CN1C(=O)C(=O)/C(=C(/O)c2ccccc2)C1c1ccc(Br)cc1 (configuration not stated)	-6	-5	-1	22	-2	2
CN(CC(=O)Nc1ccc(F)cc1)C(=O)C1CCN(C(=O)Nc2ccccc2)CC1	-5	-3	10	6	-3	8
Nc1nc(=S)c2[nH]c(=S)[nH]c2[nH]1	-11	6	8	9	35	4
Cc1cc(NC(=O)CSc2nnc(-c3ccc([N+](=O)[O-])cc3)o2)no1	-14	4	-17	-15	-46	4
COc1ccc(-c2ccc3c(c2)S(=O)(=O)c2cccc(C(=O)NCCOc4ccccc4Cl)c2C3=O)cc1OC	13	69*	0	-15	87*	-22
COc1ccc(C(=O)Oc2ccc3c(c2)OCO3)cc1OC	-40	-61	4	-45	-131	-5
COc1ccccc1/C=C1\SC(=S)N(CCC(=O)NC2=NCCS2)C1=O	-8	-1	-13	72*	9	12
SMILES	Shn3 3UTR inh	TRPM1 prom inh	CF NFkB block	HIF-2a inh	Peg3 promoter	KKLEB tox
Cc1ccc(S(=O)(=O)NNC(=O)Nc2ccc(C)c(C)c2)c(C)c1	-2	2	-12	9	14	-3
Cn1c(=O)c2cc(S(=O)(=O)Nc3cc(C(=O)O)cc(C(=O)O)c3)ccc2n(C)c1=O	5	9	3	13	12	4
CCn1c(=N)n(CC(=O)c2ccc(Cl)c(Cl)c2)c2ccccc21	-100	-5	8	-136	99*	14
CCN(CC)c1ccc(-c2c(C#N)c(N)nc(OC)c2C#N)cc1	14	5	12	12	53*	-22
CCN(CC)c1ccc2c(C)cc(=O)oc2c1	-6	-12	6	-58	-38	-1
COc1ccc(C2c3ccc4ccccc4c3Oc3ncn(CCN(C)C)c(=N)c32)cc1 (configuration not stated)	39	95*	35	10	92*	-23
COc1cc(C(CCN2CCCCC2)c2c(OC)cc(OC)c3c(-c4ccccc4)cc(=O)oc23)cc(OC)c1OC (configuration not stated)	7	85*	16	7	78*	-3
CCn1c(SCC(=O)Nc2cccc(NC(C)=O)c2)nc2c([nH]c3ccccc32)c1=O	7	26	61*	17	30	-52*
CCN1CCN(CCCNC(=O)c2ccc3c(c2)NC(=O)c2ccccc2S3)CC1	-11	/	-3	16	1	7
CN1CCC(C)(C(=O)Nc2cccc(Oc3ccccc3)c2)C1 (configuration not stated)	5	/	12	0	2	-12
COc1cccc(-c2nn(-c3ccc(C)cc3)cc2C(=O)N2CCN(C3CCS(=O)(=O)C3)CC2)c1 (configuration not stated)	-49	-12	-3	-31	-39	-7
Cc1ccsc1-c1nc(C(N)=O)c2[nH]c(=O)n(-c3ccc(Cl)cc3)c2n1	6	4	44	10	76*	-45
CCc1nc(N)nc(N)c1-c1ccc(Cl)c(N=[N+]=[N-])c1	81*!	31	17	29	14	-19
CCCCN1CC(COCc2ccccc2)Oc2cccc(Oc3ccccc3)c2S1(=O)=O (configuration not stated)	25	0	12	13	22	-16
Cc1nn(-c2ccccc2)c(C)c1/C=N/NC(=O)c1cc(-c2ccccc2)n[nH]1	10	-2	64*	2	-11	-21

Screening data (PubChem BioAssay)
